PubChem BioAssay (NCATS)
Values joined by “and” are separate entries in the source; they are usually repeats but may differ in a detail not shown here. Equal entries are not always repeated. Results filed as inconclusive are left out. Active and inactive are the calls of the source. Unless noted, calls follow the shape of the dose curve; as a rule, active = well fitted curve in the direction sought with a large enough effect; inconclusive = small, poorly fitted or top-dose-only effect, or another doubt; inactive = no such curve, though single readings can be large; an effect the other way counts as inactive or inconclusive.

Assays:
C33A = assay: Primary qHTS to identify gynecologic anti-cancer compounds using libraries of approved drugs and bioactive compounds (AID 1345084); details: Gynecologic cancer cell panel viability, ATPlite luminescence, 48 h; series mostly up to 57.5 µM; also: % is scaled to controls: 0 for no effect and ±100 for the full control effect; nearly all actives have a fitted effect of over 55% in size
Procedure, shortened: (§1)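 Five-point cytotoxicity, 48 h drug exposure at 37 C, 5% CO2, on cells seeded 16 h beforehand. ATP content read by ATPlite luminescence.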

CAOV3 = assay: as above; details: Gynecologic cancer cell panel viability, ATPlite luminescence, 48 h; series mostly up to 57.5 µM
Procedure, shortened: as §1

CASKI = assay: as above; details: Gynecologic cancer cell panel viability, ATPlite luminescence, 48 h; series mostly up to 57.5 µM
Procedure, shortened: as §1

Es-2 = assay: as above; details: Gynecologic cancer cell panel viability, ATPlite luminescence, 48 h; series mostly up to 57.5 µM
Procedure, shortened: as §1

HeLa = assay: as above; details: Gynecologic cancer cell panel viability, ATPlite luminescence, 48 h; series mostly up to 57.5 µM
Procedure, shortened: as §1

Hek293T = assay: as above; details: Gynecologic cancer cell panel viability, ATPlite luminescence, 48 h, control line for the selectivity index; series mostly up to 57.5 µM
Procedure, shortened: as §1

JEG-3 = assay: as above; details: Gynecologic cancer cell panel viability, ATPlite luminescence, 48 h; series mostly up to 57.5 µM
Procedure, shortened: as §1

PA-1 = assay: as above; details: Gynecologic cancer cell panel viability, ATPlite luminescence, 48 h; series mostly up to 57.5 µM
Procedure, shortened: as §1

SKOV3 = assay: as above; details: Gynecologic cancer cell panel viability, ATPlite luminescence, 48 h; series mostly up to 57.5 µM
Procedure, shortened: as §1

Tov-21-G = assay: as above; details: Gynecologic cancer cell panel viability, ATPlite luminescence, 48 h; series mostly up to 57.5 µM
Procedure, shortened: as §1

Tov112D = assay: as above; details: Gynecologic cancer cell panel viability, ATPlite luminescence, 48 h; series mostly up to 57.5 µM
Procedure, shortened: as §1

[1] = Drug repurposing screens with cells derived from glioblastoma tumor samples (AID 1345199); details: GBM patient neurospheres viability, ATP luminescence, 48 h; also: nearly all actives have a fitted effect of over 40% in size; also: potency is read from the fitted curve at half-maximal effect; as to activity, negative = cell killing: % is scaled to controls: 0 for no effect and ±100 for the full control effect
Procedure, shortened: (§2)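 Four patient lines of CD133+ GBM neurospheres were screened at several concentrations; hits were retested in those lines plus three slower-growing GBM lines, using 48-hour treatment and ATP-based viability.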

astro = assay: as above; details: viability, ATP luminescence, 48 h; series mostly up to 45.9 µM
Procedure, shortened: as §2

OV90 = assay: Primary qHTS to identify gynecologic anti-cancer compounds using libraries of approved drugs and bioactive compounds (AID 1345084); details: Gynecologic cancer cell panel viability, ATPlite luminescence, 48 h; series mostly up to 57.5 µM; also: % is scaled to controls: 0 for no effect and ±100 for the full control effect; nearly all actives have a fitted effect of over 55% in size
Procedure, shortened: as §1

[2] = molecular target: Nuclear receptor subfamily 1 group I member 2 (Rattus norvegicus) (UniProt Q9R1A7); assay: qHTS assay for small molecule activators of the rat pregnane X receptor (rPXR) signaling pathway (AID 651751; call rule not given here; also: 0% is about no effect); details: rPXR reporter cells, luciferase (One-Glo), 24 h
[3] = at 45.9 µM (top of the series), tumour line B
[4] = at 45.9 µM (top of the series), tumour line D
[5] = at 46.1 µM (top of the series), tumour line C

Chain of Nuclear receptor subfamily 1 group I member 2 (Rattus norvegicus) (Q9R1A7 whole entry, looked up): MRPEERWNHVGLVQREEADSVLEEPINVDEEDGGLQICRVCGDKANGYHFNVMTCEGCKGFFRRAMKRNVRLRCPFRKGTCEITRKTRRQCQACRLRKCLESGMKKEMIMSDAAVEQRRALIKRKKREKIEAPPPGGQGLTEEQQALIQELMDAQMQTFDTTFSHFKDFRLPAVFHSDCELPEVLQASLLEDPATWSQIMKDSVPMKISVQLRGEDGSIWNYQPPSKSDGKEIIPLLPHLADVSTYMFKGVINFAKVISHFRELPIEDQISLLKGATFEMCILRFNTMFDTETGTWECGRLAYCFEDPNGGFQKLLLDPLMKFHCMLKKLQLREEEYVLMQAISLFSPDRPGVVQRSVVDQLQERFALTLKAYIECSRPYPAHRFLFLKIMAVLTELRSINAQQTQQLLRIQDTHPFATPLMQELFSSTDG

Nc1ccc(C(=O)N2CC3CC(CN(Cc4ccccc4)C3)C2)cc1
inactive: Potency (C33A) | Potency (CAOV3) | Potency (CASKI) | Potency (Es-2) | Potency (HeLa) | Potency (Hek293T) | Potency (JEG-3) | Potency (PA-1) | Potency (SKOV3) | Potency (Tov-21-G) | Potency (Tov112D)

C=CC[N+]1([C@H]2C[C@H]3[C@@H]4CC[C@H]5C[C@H](OC(C)=O)[C@@H](N6CCCCC6)C[C@]5(C)[C@H]4CC[C@]3(C)[C@H]2OC(=O)CC)CCCCC1
active: Potency ([1]; tumour line A) 6.31 µM
inactive: Potency (C33A) | Potency (CAOV3) | Potency (CASKI) | Potency (Es-2) | Potency (HeLa) | Potency (Hek293T) | Potency (JEG-3) | Potency (PA-1) | Potency (SKOV3) | Potency (Tov-21-G) | Potency (Tov112D) | activity, negative = cell killing [1, 3] -10% | activity, negative = cell killing [1, 4] -23% | activity, negative = cell killing [1, 5] -14.4% | Potency (astro)

NC(=O)NC1N=C([O][Al])NC1=O (centres undefined)
inactive: Potency (C33A) | Potency (CAOV3) | Potency (CASKI) | Potency (Es-2) | Potency (HeLa) | Potency (Hek293T) | Potency (JEG-3) | Potency (OV90) | Potency (SKOV3) | Potency (Tov-21-G) | Potency (Tov112D)

CN1[C@@H]2CC[C@H]1CC(NC(=O)n1c(=O)[nH]c3ccccc31)C2 (some centres undefined)
active: Potency ([1]; tumour line A) 28.2 µM
inactive: Potency (C33A) | Potency (CAOV3) | Potency (CASKI) | Potency (Es-2) | Potency (HeLa) | Potency (Hek293T) | Potency (JEG-3) | Potency (PA-1) | Potency (SKOV3) | Potency (Tov-21-G) | Potency (Tov112D) | activity, negative = cell killing [1, 3] 3.71% | activity, negative = cell killing [1, 4] -10.2% | activity, negative = cell killing [1, 5] 9.49% | Potency (astro)

CN1N=C(C(N)=O)CCC1=O
inactive: Potency (C33A) | Potency (CAOV3) | Potency (CASKI) | Potency (Es-2) | Potency (HeLa) | Potency (Hek293T) | Potency (JEG-3) | Potency (OV90) | Potency (Tov-21-G) | Potency (Tov112D)

CC(C)(c1ccc(O)cc1)c1ccc(O)cc1
inactive: Potency (C33A) | Potency (CAOV3) | Potency (CASKI) | Potency (Es-2) | Potency (HeLa) | Potency (Hek293T) | Potency (JEG-3) | Potency (PA-1) | Potency (SKOV3) | Potency (Tov-21-G) | Potency (Tov112D) | activity, negative = cell killing ([1]; at 91.6 µM (top of the series), tumour line B) -24% | activity, negative = cell killing ([1]; at 99.2 µM (top of the series), tumour line C) -43.4% | max response [2] 7.46% and 2.86% and -5.15%

Cc1cc(O)c2c(O)c3c(O)cccc3cc2c1
inactive: Potency (C33A) | Potency (CAOV3) | Potency (CASKI) | Potency (Es-2) | Potency (HeLa) | Potency (Hek293T) | Potency (JEG-3) | Potency (OV90) | Potency (PA-1) | Potency (Tov-21-G) | Potency (Tov112D) | activity, negative = cell killing [1, 3] -27.7% | Potency (astro)
active: Potency ([1]; tumour line A) 14.1 µM

CCOC(=O)c1ccc(O)c(O)c1
inactive: Potency (C33A) | Potency (CAOV3) | Potency (CASKI) | Potency (Es-2) | Potency (HeLa) | Potency (Hek293T) | Potency (JEG-3) | Potency (OV90) | Potency (Tov-21-G) | Potency (Tov112D)

O=C(c1ccco1)N1CCNCC1
inactive: Potency (C33A) | Potency (CAOV3) | Potency (CASKI) | Potency (Es-2) | Potency (HeLa) | Potency (Hek293T) | Potency (JEG-3) | Potency (PA-1) | Potency (SKOV3) | Potency (Tov-21-G) | Potency (Tov112D)

CCNC(=O)NCCCOc1cccc(CN2CCCCC2)c1
active: Potency ([1]; tumour line A) 17.8 µM
inactive: Potency (C33A) | Potency (CAOV3) | Potency (CASKI) | Potency (Es-2) | Potency (HeLa) | Potency (Hek293T) | Potency (JEG-3) | Potency (PA-1) | Potency (SKOV3) | Potency (Tov-21-G) | Potency (Tov112D) | activity, negative = cell killing [1, 3] -3.43% | activity, negative = cell killing [1, 4] -22.4% | activity, negative = cell killing [1, 5] -25.1% | Potency (astro)

OCCOCCN1CCN(C(c2ccccc2)c2ccc(Cl)cc2)CC1 (centres undefined)
inactive: Potency (C33A) | Potency (CAOV3) | Potency (CASKI) | Potency (Es-2) | Potency (HeLa) | Potency (Hek293T) | Potency (JEG-3) | Potency (PA-1) | Potency (SKOV3) | Potency (Tov-21-G) | Potency (Tov112D) | Potency (astro) | max response [2] -2.98%

O=C(O)c1ccccc1Nc1cc(Cl)ccc1C(=O)O
inactive: Potency (C33A) | Potency (CAOV3) | Potency (CASKI) | Potency (Es-2) | Potency (HeLa) | Potency (Hek293T) | Potency (JEG-3) | Potency (PA-1) | Potency (SKOV3) | Potency (Tov-21-G) | Potency (Tov112D) | activity, negative = cell killing [1, 3] -6.14% | activity, negative = cell killing [1, 4] -11.1% | activity, negative = cell killing ([1]; at 46 µM (top of the series), tumour line A) -27.3% | activity, negative = cell killing [1, 5] 1.8% | Potency (astro)

CCCCC/C=C\C/C=C\CCCCCCCC(=O)NC(C)c1ccccc1 (centres undefined)
inactive: Potency (C33A) | Potency (CAOV3) | Potency (CASKI) | Potency (Es-2) | Potency (HeLa) | Potency (Hek293T) | Potency (JEG-3) | Potency (PA-1) | Potency (Tov-21-G) | Potency (Tov112D) | activity, negative = cell killing [1, 3] -3.69% | activity, negative = cell killing [1, 4] -27.1% | activity, negative = cell killing [1, 5] -9.18% | Potency (astro)
active: Potency ([1]; tumour line A) 11.2 µM

C=CCOc1cc(Cl)ccc1C(=O)NCCN(CC)CC
inactive: Potency (C33A) | Potency (CAOV3) | Potency (CASKI) | Potency (Es-2) | Potency (HeLa) | Potency (Hek293T) | Potency (JEG-3) | Potency (PA-1) | Potency (SKOV3) | Potency (Tov-21-G) | Potency (Tov112D) | activity, negative = cell killing [1, 3] -22.9% | activity, negative = cell killing [1, 5] 2.19% | Potency (astro)
active: Potency ([1]; tumour line A) 10 µM

CCN(CC)CCN
inactive: Potency (C33A) | Potency (CAOV3) | Potency (CASKI) | Potency (Es-2) | Potency (HeLa) | Potency (Hek293T) | Potency (JEG-3) | Potency (PA-1) | Potency (SKOV3) | Potency (Tov-21-G) | Potency (Tov112D)
